Here are results for 36 sequences from the OligoGym collection.
Also: reference of the scale not given here.

The target in one assay is TMEM90B. The experiment in a line: pooled miR-30 sensor sort-seq; sequence = guide strand. As to conditions: shRNA.
Sequence TTGTATATTGCTAATGCGGTGG showed a sensor-assay potency score (higher = more potent) of -0.114.
Regarding TTCATCTGGTAACTTAAGCAGC, the sensor-assay potency score (higher = more potent) was -0.817.
The same measure, in the same setting: for TATTTCTCAGCATTCATCTGGT the value was 0.677.
The same measure, in the same setting: the value for TCGATGAAGGTGGTCTCGCAGC was -1.08; that for TTGAGTAGTCGCTCTCCAGCTC was -0.0875; that for TCACTCTCTGTGTCGCTTGAGT was -1.01.
The same measure, in the same setting: the value for ATCATTTGTACTGTACAGCATC was -1.17; that for TGTGTCGCTTGAGTAGTCGCTC was 0.302; that for TTATTTCTCAGCATTCATCTGG was 0.827.
As to TAGAGGATGATGTTGGGCCGGT, the sensor-assay potency score (higher = more potent) is -0.523.
With TTTCTCAGCATTCATCTGGTAA, the sensor-assay potency score (higher = more potent) was -0.53.
The same measure, in the same setting: the value for TTAATTAAACCATTCCTCTTGC was 0.249.

The next assay has as its target TMOD3. The assay is described as above. As to conditions: shRNA.
Take TAGGGCACATAGTCTTCCCTGT: the sensor-assay potency score (higher = more potent) is -0.185.
Still for that read-out and setting: for TTACAATTTGATAACAACTAAA the value was -1.42.
Turning to TTTTTCTTCTGTAAAAGTCTGT, the sensor-assay potency score (higher = more potent) came out at 0.6.
On the same count and under the same terms, for TTTTCTTCTGTAAAAGTCTGTA the value was -0.198; for TATAGCATTAGCTGCTCTGGTT, -0.335.
On the same count and under the same terms, the value for TAACGCATCAATCAGTGCCAGA was -1.33.
On the same count and under the same terms, the value for TTTTTGTTATAGCATTAGCTGC was -1.37; that for TAGTTCTCTTCAAACTCTCTTC was -0.63.
With TTTCATTATCTCTTAACGCATC, the sensor-assay potency score (higher = more potent) is -0.758.
Same read-out and setting: the value for TTATATTACAGAACTTTGTATT was -0.879; that for TTCAACAAGATGAGCATCGTTT was -0.31.
Same read-out and setting: the value for TTACAGAACTTTGTATTCGTTA was 0.0652.

The target in the next assay is TNFAIP2. The assay is described as above. As to conditions: shRNA.
On to TCAACATACATACAAAAGCAGT, for which the sensor-assay potency score (higher = more potent) was -1.49.
Same read-out and setting: for TTTCTCTTCCAGTTCTGTCTTC the value was -0.182; for TATCAAACACGCTAACTCCTAC, -0.68; for TTCTGCTCCATGGACATCCGGA, -0.115.
Consider TTCTGTCTTCCATTCCACCATT, for which the sensor-assay potency score (higher = more potent) is -1.13.
The same measure, in the same setting: for TATCTGTGAGCCCAAGTCCAGC the value was -1.63; for TATCGTTTACAAAGAGTCCTTG, -0.0149.
Still for that read-out and setting: the value for TCGGACATGTAAACAAACCAAG was -1.46; that for TTGGCAATAACATTGGCCCTGT was -0.0405.
Same read-out and setting: the value for TCAATCTTGATGGCACTGGGGT was -0.553; that for TAATTCGTCAGCTGCTTGCCTC was -0.825.
As to TAGCTCCAGAGCTCGGTCCATC, the sensor-assay potency score (higher = more potent) is -1.52.
